Here are results for 53 compounds from PubChem BioAssay AID1671189 (National Center for Advancing Translational Sciences (NCATS), 2021).

Among all 1,100 compounds or so, about 70 (6%) were called active. Not shown: some 22% with an inconclusive outcome. For the sample, actives were picked, then their nearest neighbours and some compounds at random. Unmarked numbers belong to inactive results. Calls come from the whole dose curve; as a rule, active = well fitted curve in the direction sought with a large enough effect; inconclusive = small, poorly fitted or top-dose-only effect, or another doubt; inactive = no such curve, though single readings can be large or run the other way.
% is set by controls: 0 for no effect and ±100 for the full control effect; potency is the fitted concentration of half-maximal effect.

Chain of Polyunsaturated fatty acid lipoxygenase ALOX12 (Homo sapiens) (P18054 whole entry, looked up): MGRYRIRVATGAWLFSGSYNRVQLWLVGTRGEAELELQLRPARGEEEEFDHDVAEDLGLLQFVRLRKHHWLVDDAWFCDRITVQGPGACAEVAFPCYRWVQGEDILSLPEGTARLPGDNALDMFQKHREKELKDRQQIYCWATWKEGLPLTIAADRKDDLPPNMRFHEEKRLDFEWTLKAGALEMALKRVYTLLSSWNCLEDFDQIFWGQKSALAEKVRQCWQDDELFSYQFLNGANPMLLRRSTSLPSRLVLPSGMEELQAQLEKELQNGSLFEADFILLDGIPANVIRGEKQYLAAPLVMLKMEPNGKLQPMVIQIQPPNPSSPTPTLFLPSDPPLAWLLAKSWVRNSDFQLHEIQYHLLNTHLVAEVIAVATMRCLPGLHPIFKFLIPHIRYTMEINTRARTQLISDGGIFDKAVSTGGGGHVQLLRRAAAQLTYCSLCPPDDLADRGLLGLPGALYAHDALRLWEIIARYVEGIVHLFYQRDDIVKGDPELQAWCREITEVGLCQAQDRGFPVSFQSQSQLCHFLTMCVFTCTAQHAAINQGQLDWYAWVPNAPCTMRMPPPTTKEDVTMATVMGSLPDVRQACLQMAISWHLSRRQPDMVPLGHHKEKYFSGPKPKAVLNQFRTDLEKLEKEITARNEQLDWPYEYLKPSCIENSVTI

This assay addresses Polyunsaturated fatty acid lipoxygenase ALOX12 (Homo sapiens) (UniProt P18054). Nature of the assay: Confirmatory qHTS assay for inhibitors of human arachidonate 12S-lipoxygenase (ALOX12): Round 2. The settings on record: purified human 12-LOX, xylenol orange absorbance; series mostly up to 125 µM; activity change, negative = inhibition: at the top concentration. From the text: Assay Provider: Theodore R. Holman Ph.D. University of California, Santa Cruz, California Human lipoxygenase 12hLO is a member of the closely related lipoxygenase family of enzymes which catalyze the site-specific oxidation of arachidonic acid to various hormone precursor molecules and as such is a candidate for drug development in a variety of disease areas, such as cancer and inflammation. Inhibition of 12hLO activity was screened by utilizing arachidonic acid as a substrate. The extent of hydroperoxide product formation was measured by a secondary chromogenic reaction in which xylenol orange (XO, Sigma-Aldrich, cat. number 39,818-7) reacts with the ferric ions produced from the reaction between the hydroperoxide and ferrous ions. The Fe (III)-XO complex is characterized with red-shifted absorbance at 560 nm. A purified preparation of human 12hLO was supplied by Dr. Holman laboratory, University of California, Santa Cruz.
PROTOCOL TABLE SEQUENCE No. (e.g., 1, 2, 3, etc.); […] (e.g., Cells, Incubation, Reagent, etc.); VALUE; DESCRIPTION 1; Enzyme; 3 uL; 150 nM 12hLO enzyme solution dispensed in 1536-well Greiner black, clear bottom plates. 2; Compound; 23 nL; compounds and controls were added. 3; Incubate; 15 min; room temperature. 4; Substrate; 1 uL; 40 uM arachidonic acid (final concentration). 5; Incubate; 30 min; room temperature. 6; Reagent; 4 uL; Fe-XO solution was added to each well. 7; Incubation; 30 min; room temperature 8; Detector; absorbance; Read 1 at 405 nm absorbance using ViewLux (PerkinElmer) CCD imager. 9; Detector; absorbance; Read 2 at 573 nm absorbance using ViewLux (PerkinElmer) CCD imager. NOTES (numbers refer to sequence above) 1; 150 nM 12hLO (final concentration) in buffer solution (25 mM Hepes, 0.01% Triton X-100, pH 7.0) was dispensed in columns 1, 2, 5-48. Column 1 is neutral (100% activity). Buffer only was dispensed in columns 3 and 4 as no enzyme negative controls. The plates were covered with metal lids with gas-exchange holes. 2; Compounds were pin transferred via a Kalypsys Pin Tool (Wako USA) in column 5 - 48. Control compound was transferred in column 2, titration of nordihydroguaiaretic acid (NDGA, Sigma-Aldrich, N5023) with top concentration of 20 mM in DMSO then 1:3 dilution in duplicate. Dilution factor of 23 nL into 4 uL final assay volume. 3; Covered assay plates were incubated for 15 min at room temperature. 4; Substrate was added to start the reaction; 40 uM arachidonic acid (Sigma-Aldrich, St. Louis, MO) was dispensed throughout the plate. 6; Chromogenic detection reagent solution (divalent iron/xylenol orange, Fe-XO) was added to each well: 200 uM xylenol orange, 300 uM ferrous ammonium sulfate prepared freshly in 50 mM sulfuric acid. 8, 9; Two absorbance readouts were obtained at 405 nm and at 573 nm using a ViewLux high-throughput CCD plate imager (PerkinElmer). The 573 to 405 (Read 2 / Read 1) absorbance ratio was used to compute reaction progress.
In general terms: In qHTS, concentration-response curves come from the screen itself.
As for `O=C1NCc2ccccc2CC12CCN(Cc1ccc(Cl)cc1)CC2`, the “activity change, negative = inhibition” value is -21.7%.

`CC(=O)NC(C)c1cc(F)c2cccnc2c1O` (stereo not drawn): the Potency is 17.2 µM (active).

Regarding `CN1CC(=O)N(C2CCCNCC2)Cc2c1ncnc2N1CCCC(O)C1` (stereo not drawn), the “activity change, negative = inhibition” value is -10.7%.

`COc1ccccc1C(=O)N1CCn2c(nnc2C2CCNCC2)C1`: the “activity change, negative = inhibition” value is -23.8%.

With `COCCNC(=O)c1cc(C2CC2)nc2onc(C3CCCN3)c12` (stereo not drawn), the “activity change, negative = inhibition” value was -17.5%.

On to `O=S(=O)(Nc1ncc(CN2CC[C@H]3CNC[C@H]32)cn1)c1ccccc1`, for which the “activity change, negative = inhibition” value was -2.77% [at 64.5 µM].

`CN1CC(=O)N(C2CCCNCC2)Cc2c1ncnc2N1CCC(N2CCCCC2)CC1` (stereo not drawn): the “activity change, negative = inhibition” value is -3%.

Turning to `O=C1N[C@@H]2CCN(S(=O)(=O)c3ccc(Cl)cc3)[C@@H]2C(=O)N1c1ccc(Oc2ccccc2)cc1`, the Potency is 7.94 µM (active).

For `COc1cccc(CNc2ncnc3c2CN(C2CCCNCC2)C(=O)CN3C)c1` (stereo not drawn), the “activity change, negative = inhibition” value is -12.4%.

Consider `O=C(NCC(F)(F)F)c1cc(C2CC2)nc2c1c(C1CCCN1)nn2-c1ccccc1` (stereo not drawn), for which the “activity change, negative = inhibition” value is -27.3%.

Turning to `CNc1oc(C2CCCC2)nc1C#N`, the “activity change, negative = inhibition” value was 18.7% [at 64.5 µM].

In the case of `Cc1cc(C(=O)NCc2ccc(F)cc2)c2c(C3CCNC3)noc2n1` (stereo not drawn), the “activity change, negative = inhibition” value is -2.62%.

For the compound `CCCC(=O)N1Cc2ccccc2CC2(CCN(Cc3ccccc3)CC2)C1`, the “activity change, negative = inhibition” value is -3.28%.

Turning to `Cc1cc(C(=O)NC2CC2)c2c(C3CCNCC3)noc2n1`, the “activity change, negative = inhibition” value is -1.86%.

Turning to `O=C(c1ccc(Cl)cc1)N1CC2(CCCN(Cc3ccc(Cl)cc3)C2)Cc2ccccc21` (stereo not drawn), the Potency is 4.94 µM (active).

In the case of `COc1ccc(Nc2cnc3ccc(-c4cccc(CO)c4)nn23)cc1OC`, the “activity change, negative = inhibition” value is -2.32% [at 64.5 µM].

As for `Cc1ccc(-c2ccccc2CN)c(C)c1`, the “activity change, negative = inhibition” value is -9.84%.

On to `O=Cc1ccccc1-c1ccc(O)cc1`, for which the “activity change, negative = inhibition” value was -36% [at 233 µM].

As to `COCCNC(=O)c1cc(C)nc2onc(C3CCCNC3)c12` (stereo not drawn), the “activity change, negative = inhibition” value was -16.4%.

Turning to `CN1CC(=O)N(C2CCCNC2)Cc2c1ncnc2N1CCN(Cc2ccccc2)CC1` (stereo not drawn), the “activity change, negative = inhibition” value is -24.9%.

In the case of `Nc1cc(-c2ccccc2)ccc1O`, the Potency was 0.273 µM (active).

Regarding `CCC(C)Cn1c(/C=C/c2ccccc2)nc2ccccc21` (stereo not drawn), the “activity change, negative = inhibition” value is -20.9%.

As for `COc1cccc(N2C(=O)NC(=NC3CCCCC3)C23CCCN([S+](=O)([O-])c2cccs2)C3)c1` (stereo not drawn), the “activity change, negative = inhibition” value is -25.9%.

In the case of `CN1CC(=O)N(C2CCNCC2)Cc2c(NC3CCCCCC3)ncnc21`, the “activity change, negative = inhibition” value was -12.8%.

For the compound `Cn1ccnc1C(O)c1cc2n(n1)CCN(S(=O)(=O)C1CC1)C2` (stereo not drawn), the “activity change, negative = inhibition” value was 1.79% [at 64.5 µM].

With `CCOC(=O)N1CCC(NC)CC1`, the “activity change, negative = inhibition” value is 6.82%.

Take `COc1ccc(-c2nc(C3CC3)nc3c2CN([S+](=O)([O-])c2ccccc2)CC3)cc1`: the “activity change, negative = inhibition” value was -25.8%.

For `O=C1NCc2ccccc2CC12CCN(Cc1ccccc1Cl)C2` (stereo not drawn), the “activity change, negative = inhibition” value is -22.5%.

Take `CN1CC(=O)N(C2CCCNC2)Cc2c(NC3CCC3)ncnc21` (stereo not drawn): the “activity change, negative = inhibition” value was -14.2%.

As for `CC(C)Nc1ncnc2c1CN(C1CCCNC1)C(=O)CN2C` (stereo not drawn), the “activity change, negative = inhibition” value is -17.1%.

Take `CC(=O)N1CCn2cc(C(=O)N3CCOCC3)nc2C1`: the “activity change, negative = inhibition” value is -9.94%.

On to `CCC(=O)N1Cc2ccccc2CC2(CCN(Cc3ccncc3)CC2)C1`, for which the “activity change, negative = inhibition” value is 1.87%.

Regarding `Cc1ccc(CCN2CCCCC23Cc2ccccc2CN(C(=O)CCCC(=O)O)C3)cc1` (stereo not drawn), the “activity change, negative = inhibition” value was -13.9%.

For `COc1ccc(-c2nc(C3CC3)nc3c2CCN(C(=O)c2ccc(C(F)(F)F)cc2)CC3)cc1`, the “activity change, negative = inhibition” value was -23.3%.

In the case of `CN1CC(=O)N(C2CCCNC2)Cc2c(NC3CCCCCC3)ncnc21` (stereo not drawn), the “activity change, negative = inhibition” value was -16.7%.

On to `CC(C)(N)C(=O)N1CCCC(N2CCN(Cc3ccc4c(c3)OCO4)CC2)C1` (stereo not drawn), for which the “activity change, negative = inhibition” value is -16% [at 64.5 µM].

On to `O=C(c1ccccc1F)N1CCn2c(nnc2C2CCNCC2)C1`, for which the “activity change, negative = inhibition” value was -11.9%.

On to `C[S+](=O)([O-])N1CC2(Cc3ccccc3NC2=O)C1`, for which the “activity change, negative = inhibition” value was -1.61%.

With `NC(Cc1ccccc1)C(=O)N1CCC2(CC1)CN(C(=O)c1ccc(Cl)cc1)CCO2` (stereo not drawn), the “activity change, negative = inhibition” value is -0.789%.

For the compound `Cc1cc(C)c(CN2CCC3(Cc4ccccc4CNC3=O)C2)c(C)c1` (stereo not drawn), the Potency is 0.879 µM (active).

`COc1ccc(N2CC3CCC(C2)N3Cc2cccc(Cl)c2)cc1`: the “activity change, negative = inhibition” value was -10.1%.

`CCC(=O)NC(c1cc(Cl)c2cccnc2c1O)C(C)C` (stereo not drawn): the Potency is 10.9 µM (active).

With `O=C(O)c1cccc(-c2cnc3ccccc3c2)c1`, the “activity change, negative = inhibition” value is -20.4%.

In the case of `CC(=O)NC(c1cccs1)c1cc(Br)c2cccnc2c1O` (stereo not drawn), the “activity change, negative = inhibition” value was 6.7% [at 64.5 µM].

`CCC(CC)Nc1ncnc2c1CN(C1CCCNCC1)C(=O)CN2C` (stereo not drawn): the “activity change, negative = inhibition” value was -2.09%.

Take `O=[S+]([O-])(c1ccccc1)N1CC(Oc2ccc(F)c(F)c2)C1`: the “activity change, negative = inhibition” value is -14.7%.

`CCOc1ccccc1CN1CCCCC12Cc1ccccc1CNC2=O` (stereo not drawn): the “activity change, negative = inhibition” value was -12.7%.

On to `COc1ccccc1CNC(=O)Nc1cccs1`, for which the Potency is 21.7 µM (active).

As to `O=C1c2ccccc2CN1C1CCN(Cc2ccsc2)CC1`, the “activity change, negative = inhibition” value was -18.5%.

As to `CCOCCCNc1ncnc2c1CN(C1CCNCC1)C(=O)CN2C`, the “activity change, negative = inhibition” value was -15.7%.

Take `C=CCn1cc(CN(Cc2ccco2)Cc2cccs2)c(C)n1`: the Potency is 10 µM (active).

Regarding `Fc1ccc(OC2CN(Cc3ccc(C(F)(F)F)cc3)C2)cc1F`, the “activity change, negative = inhibition” value is -5.08%.

Consider `N#Cc1cc2nc(O)c(O)nc2cc1[N+](=O)[O-]`, for which the “activity change, negative = inhibition” value was -5.48%.
